A short description of assay [1]: small molecules captured by biotinylated probe aFSTL3 – biochemical, small-molecule microarray, fluorescence 635/667, stem cell growth factor project, primary screen (AID 1064).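 Also: measures binding of the biotinylated anti-FSTL3 antibody to printed compounds.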 Conditions: higher = more signal.
Assay [2] in a line: binders from COS7 lysate, DM2A8 probe, primary screen, torsin A project, cell lysate, small-molecule microarray, fluorescence 635/667 (AID 1065). Conditions: higher = more signal, COS7 lysate expressing mutant human TOR1A.
Assay [3] is described as follows: small molecules captured by biotinylated probe aFGF2 – biochemical, small-molecule microarray, fluorescence 635/667, stem cell growth factor project, primary screen (AID 1067).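 Also: measures binding of biotinylated aFGF2 protein to printed compounds on slides; z-score merges feature fluorescence and signal-to-noise across triplicate slides.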 Conditions: higher = more signal.
Assay [4] can be described thus: small molecules captured by biotinylated probe aFGF10 – biochemical, small-molecule microarray, fluorescence 635/667, stem cell growth factor project, primary screen (AID 1071).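 Also: score merges 667 nm spot intensity and signal to noise from triplicate slides.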 Conditions: higher = more signal.
Assay [5] concerns the target Neurogenic locus notch homolog protein 2 (Homo sapiens) (UniProt Q04721). The assay can be described thus: small molecules binding Notch2 protein – biochemical, small-molecule microarray, 635 nm fluorescence, stem cell growth factors, primary screen (AID 1073). Conditions: higher = more signal.
Assay [6] addresses Pro-neuregulin-1, membrane-bound isoform (Homo sapiens) (UniProt Q02297). The assay can be described thus: small molecules binding neuregulin-1 protein – biochemical, small-molecule microarray, fluorescence 635/667, psychiatric disease protein project, primary screen (AID 1075).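 Also: score combines 667 nm spot fluorescence with signal to noise.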 Conditions: NRG1 binding, 635 nm fluorescence, higher = more signal.
The test system of assay [7] is Neuregulin-1 EGF-like domain. Briefly: small molecules binding NRG1 EGF domain – biochemical, small-molecule microarray, 635 nm fluorescence, primary screen (AID 1081).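 Also: binding of the protein to compounds printed on small-molecule microarray slides.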 Conditions: higher = more signal.
The nature of assay [8]: FRG1 expression reporter modulators in myotubes – cell-based, C2C12 myotubes, firefly/Renilla luciferase, luminescence, FRG1 inhibition for FSHD, primary screen (AID 1084). Conditions: FRG1 promoter luciferase, higher = more signal, called active from +8 up or from −8 down.
Assay [9] in a line: small molecules captured by biotinylated probe aFST – biochemical, small-molecule microarray, fluorescence 635/667, stem cell growth factor project, primary screen (AID 1086).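 Also: score merges 667 nm fluorescence with signal-to-noise of each printed compound spot.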 Conditions: higher = more signal.
Assay [10] in a line: binders of probe aHhip on microarray, primary screen, stem cell growth factor project, biochemical, small-molecule microarray, fluorescence 635/667 (AID 1087).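 Also: score merges spot fluorescence at 667nm with spot signal to noise ratio.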 Conditions: higher = more signal.
Assay [11] relates to PRMT1 (protein arginine N-methyltransferase 1). The assay can be described thus: small molecules binding arginine methyltransferase PRMT1 – biochemical, small-molecule microarray, 635 nm fluorescence, primary screen (AID 1088).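 Also: binding of Prmt1 protein to compounds spotted on small-molecule microarray slides.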 Conditions: higher = more signal.
A short description of assay [12]: growth effects on S. cerevisiae YJM789 – YJM789 clinical isolate, OD600, 24 h, basal, primary screen (AID 1089).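 Also: growth of clinical yeast isolate S. cerevisiae YJM 789 seeded 1000 cells per well; test concentration not given here.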 Conditions: higher = more signal, called active from +8 up or from −8 down.
Assay [13] in a line: S. pombe growth modifiers, basal conditions – strain 972, OD600, 24 h, no modulator, primary screen (AID 1090).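 Also: basal condition with compound alone and no growth modifier present; test concentration not given here.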 Conditions: S. pombe 972 growth, higher = more signal, called active from +8 up or from −8 down.
Assay [14] in a line: budding yeast growth modifiers under rapamycin – strain BY4716, OD600, 96 h, primary screen (AID 1091). Also: test concentration not given here. Conditions: S. cerevisiae BY4716 + rapamycin, higher = more signal, called active from +8 up or from −8 down.
Assay [15] deals with Torsin-1A-interacting protein 2 (Homo sapiens) (UniProt Q8NFQ8). Briefly: small molecules binding lysate-expressed LULL1 – cell lysate, human LULL1 lysate, 635/667 nm fluorescence, primary screen (AID 1092).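 Also: probe is lysate of COS7 cells overexpressing human LULL1; score merges per-feature 667 nm fluorescence with signal-to-noise.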 Conditions: small-molecule microarray, hLULL1 lysate binding, 635 nm fluorescence; higher = more signal.
Assay [16] is described as follows: optical density change of DRC41 E. coli – strain DRC41, OD650, 24 h, E. coli filamentation project, primary screen (AID 1093).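 Also: MC1000 strain lacking acrAB efflux and sulA so SOS filamentation is blocked; test concentration not given here.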 Conditions: E. coli DRC41 growth, higher = more signal, called active from +8 up or from −8 down.
Assay [17] is described as follows: probe aLefty2 binding to arrayed compounds – biochemical, biotinylated probe, 635/667 nm fluorescence, primary screen (AID 1094).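 Also: score merges spot fluorescence near 667 nm with spot signal-to-noise ratio.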 Conditions: small-molecule microarray, higher = more signal.
In assay [18] the test system is Noggin (protein binding on small-molecule microarray). The assay can be described thus: small molecules binding Noggin protein – biochemical, 635/667 nm fluorescence, primary screen (AID 1095).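 Also: score merges 667 nm feature fluorescence with signal to noise over triplicate slides.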 Conditions: 635 nm fluorescence, higher = more signal.
Assay [19] has as its target Neurogenic locus notch homolog protein 3 (Homo sapiens) (UniProt Q9UM47). The assay can be described thus: small molecules binding NOTCH3 protein – biochemical, 635/667 nm fluorescence, primary screen (AID 1096). Conditions: small-molecule microarray, 635 nm fluorescence, higher = more signal.
The nature of assay [20]: probe aEGFR binding to arrayed compounds – biochemical, biotinylated probe, 635/667 nm fluorescence, primary screen (AID 1097).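 Also: probe is a biotinylated anti-EGFR antibody binding compounds printed on slides; score combines fluorescence near 667 nm and signal to noise of each spot.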 Conditions: small-molecule microarray, higher = more signal.

SMILES strings stand for the structures. The source made the active and inactive calls.

Chain of Neurogenic locus notch homolog protein 2 (Homo sapiens) (Q04721 whole entry, looked up, canonical isoform): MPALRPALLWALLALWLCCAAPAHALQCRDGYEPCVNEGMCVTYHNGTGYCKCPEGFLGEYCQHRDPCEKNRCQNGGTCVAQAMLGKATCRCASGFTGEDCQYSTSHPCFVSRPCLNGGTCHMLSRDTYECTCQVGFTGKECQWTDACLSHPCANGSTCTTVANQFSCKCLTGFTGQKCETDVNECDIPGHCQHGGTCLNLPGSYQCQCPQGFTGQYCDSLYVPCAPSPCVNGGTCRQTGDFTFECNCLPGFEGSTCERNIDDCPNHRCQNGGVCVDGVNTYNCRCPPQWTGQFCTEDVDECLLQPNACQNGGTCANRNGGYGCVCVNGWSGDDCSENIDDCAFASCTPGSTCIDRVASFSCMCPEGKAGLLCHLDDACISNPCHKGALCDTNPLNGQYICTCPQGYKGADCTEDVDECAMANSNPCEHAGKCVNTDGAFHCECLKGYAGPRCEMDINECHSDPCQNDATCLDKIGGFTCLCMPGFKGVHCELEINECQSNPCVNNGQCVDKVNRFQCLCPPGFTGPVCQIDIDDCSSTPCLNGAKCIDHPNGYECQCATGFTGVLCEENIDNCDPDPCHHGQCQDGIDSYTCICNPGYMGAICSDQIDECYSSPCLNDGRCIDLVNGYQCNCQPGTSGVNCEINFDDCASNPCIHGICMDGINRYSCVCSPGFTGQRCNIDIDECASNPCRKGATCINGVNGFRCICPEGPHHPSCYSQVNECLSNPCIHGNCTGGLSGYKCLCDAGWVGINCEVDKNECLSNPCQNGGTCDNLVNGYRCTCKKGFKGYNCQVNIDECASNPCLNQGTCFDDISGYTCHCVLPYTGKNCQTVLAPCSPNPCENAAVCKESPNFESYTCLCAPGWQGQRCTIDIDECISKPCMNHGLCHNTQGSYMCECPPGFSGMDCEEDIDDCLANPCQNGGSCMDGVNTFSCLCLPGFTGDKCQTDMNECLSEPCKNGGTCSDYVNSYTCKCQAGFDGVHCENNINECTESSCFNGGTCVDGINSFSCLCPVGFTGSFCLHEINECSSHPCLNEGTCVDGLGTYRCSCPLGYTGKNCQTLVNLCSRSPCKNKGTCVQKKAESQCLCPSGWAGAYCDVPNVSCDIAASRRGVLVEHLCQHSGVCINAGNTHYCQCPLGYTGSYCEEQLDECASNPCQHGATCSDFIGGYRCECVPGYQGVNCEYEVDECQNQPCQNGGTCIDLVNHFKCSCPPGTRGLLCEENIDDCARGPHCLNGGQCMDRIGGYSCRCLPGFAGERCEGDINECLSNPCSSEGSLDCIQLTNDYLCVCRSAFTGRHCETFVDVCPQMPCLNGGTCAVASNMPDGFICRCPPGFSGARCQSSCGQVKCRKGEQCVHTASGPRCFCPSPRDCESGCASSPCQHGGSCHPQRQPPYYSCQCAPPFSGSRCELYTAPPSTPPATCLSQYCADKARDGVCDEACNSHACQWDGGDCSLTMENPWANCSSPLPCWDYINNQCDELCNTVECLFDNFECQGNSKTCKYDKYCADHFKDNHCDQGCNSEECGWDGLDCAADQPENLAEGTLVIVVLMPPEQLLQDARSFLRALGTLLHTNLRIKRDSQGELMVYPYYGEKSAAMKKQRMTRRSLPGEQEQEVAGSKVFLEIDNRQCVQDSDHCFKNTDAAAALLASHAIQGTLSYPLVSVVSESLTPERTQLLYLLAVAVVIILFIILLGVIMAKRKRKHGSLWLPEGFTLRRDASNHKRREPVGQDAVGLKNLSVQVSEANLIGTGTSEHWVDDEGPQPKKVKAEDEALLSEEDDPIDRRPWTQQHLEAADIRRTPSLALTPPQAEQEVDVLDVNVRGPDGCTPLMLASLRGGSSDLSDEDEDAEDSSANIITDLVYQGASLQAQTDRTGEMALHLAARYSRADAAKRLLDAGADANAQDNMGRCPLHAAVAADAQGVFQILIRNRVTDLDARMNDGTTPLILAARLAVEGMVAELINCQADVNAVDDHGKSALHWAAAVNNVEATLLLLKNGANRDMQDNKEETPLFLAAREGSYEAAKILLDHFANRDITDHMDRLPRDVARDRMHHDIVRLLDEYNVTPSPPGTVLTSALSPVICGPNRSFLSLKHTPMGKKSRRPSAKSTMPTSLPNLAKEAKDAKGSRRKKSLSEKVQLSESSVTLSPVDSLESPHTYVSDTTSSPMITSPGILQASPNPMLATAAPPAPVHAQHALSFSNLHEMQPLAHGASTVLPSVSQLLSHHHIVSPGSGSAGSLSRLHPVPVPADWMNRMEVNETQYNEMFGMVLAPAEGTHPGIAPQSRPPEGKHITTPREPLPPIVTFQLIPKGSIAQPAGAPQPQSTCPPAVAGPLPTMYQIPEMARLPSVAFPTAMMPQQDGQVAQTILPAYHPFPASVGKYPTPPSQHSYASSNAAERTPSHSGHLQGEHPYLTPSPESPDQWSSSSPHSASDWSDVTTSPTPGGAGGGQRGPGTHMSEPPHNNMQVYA
Chain of Neurogenic locus notch homolog protein 3 (Homo sapiens) (Q9UM47 whole entry, looked up): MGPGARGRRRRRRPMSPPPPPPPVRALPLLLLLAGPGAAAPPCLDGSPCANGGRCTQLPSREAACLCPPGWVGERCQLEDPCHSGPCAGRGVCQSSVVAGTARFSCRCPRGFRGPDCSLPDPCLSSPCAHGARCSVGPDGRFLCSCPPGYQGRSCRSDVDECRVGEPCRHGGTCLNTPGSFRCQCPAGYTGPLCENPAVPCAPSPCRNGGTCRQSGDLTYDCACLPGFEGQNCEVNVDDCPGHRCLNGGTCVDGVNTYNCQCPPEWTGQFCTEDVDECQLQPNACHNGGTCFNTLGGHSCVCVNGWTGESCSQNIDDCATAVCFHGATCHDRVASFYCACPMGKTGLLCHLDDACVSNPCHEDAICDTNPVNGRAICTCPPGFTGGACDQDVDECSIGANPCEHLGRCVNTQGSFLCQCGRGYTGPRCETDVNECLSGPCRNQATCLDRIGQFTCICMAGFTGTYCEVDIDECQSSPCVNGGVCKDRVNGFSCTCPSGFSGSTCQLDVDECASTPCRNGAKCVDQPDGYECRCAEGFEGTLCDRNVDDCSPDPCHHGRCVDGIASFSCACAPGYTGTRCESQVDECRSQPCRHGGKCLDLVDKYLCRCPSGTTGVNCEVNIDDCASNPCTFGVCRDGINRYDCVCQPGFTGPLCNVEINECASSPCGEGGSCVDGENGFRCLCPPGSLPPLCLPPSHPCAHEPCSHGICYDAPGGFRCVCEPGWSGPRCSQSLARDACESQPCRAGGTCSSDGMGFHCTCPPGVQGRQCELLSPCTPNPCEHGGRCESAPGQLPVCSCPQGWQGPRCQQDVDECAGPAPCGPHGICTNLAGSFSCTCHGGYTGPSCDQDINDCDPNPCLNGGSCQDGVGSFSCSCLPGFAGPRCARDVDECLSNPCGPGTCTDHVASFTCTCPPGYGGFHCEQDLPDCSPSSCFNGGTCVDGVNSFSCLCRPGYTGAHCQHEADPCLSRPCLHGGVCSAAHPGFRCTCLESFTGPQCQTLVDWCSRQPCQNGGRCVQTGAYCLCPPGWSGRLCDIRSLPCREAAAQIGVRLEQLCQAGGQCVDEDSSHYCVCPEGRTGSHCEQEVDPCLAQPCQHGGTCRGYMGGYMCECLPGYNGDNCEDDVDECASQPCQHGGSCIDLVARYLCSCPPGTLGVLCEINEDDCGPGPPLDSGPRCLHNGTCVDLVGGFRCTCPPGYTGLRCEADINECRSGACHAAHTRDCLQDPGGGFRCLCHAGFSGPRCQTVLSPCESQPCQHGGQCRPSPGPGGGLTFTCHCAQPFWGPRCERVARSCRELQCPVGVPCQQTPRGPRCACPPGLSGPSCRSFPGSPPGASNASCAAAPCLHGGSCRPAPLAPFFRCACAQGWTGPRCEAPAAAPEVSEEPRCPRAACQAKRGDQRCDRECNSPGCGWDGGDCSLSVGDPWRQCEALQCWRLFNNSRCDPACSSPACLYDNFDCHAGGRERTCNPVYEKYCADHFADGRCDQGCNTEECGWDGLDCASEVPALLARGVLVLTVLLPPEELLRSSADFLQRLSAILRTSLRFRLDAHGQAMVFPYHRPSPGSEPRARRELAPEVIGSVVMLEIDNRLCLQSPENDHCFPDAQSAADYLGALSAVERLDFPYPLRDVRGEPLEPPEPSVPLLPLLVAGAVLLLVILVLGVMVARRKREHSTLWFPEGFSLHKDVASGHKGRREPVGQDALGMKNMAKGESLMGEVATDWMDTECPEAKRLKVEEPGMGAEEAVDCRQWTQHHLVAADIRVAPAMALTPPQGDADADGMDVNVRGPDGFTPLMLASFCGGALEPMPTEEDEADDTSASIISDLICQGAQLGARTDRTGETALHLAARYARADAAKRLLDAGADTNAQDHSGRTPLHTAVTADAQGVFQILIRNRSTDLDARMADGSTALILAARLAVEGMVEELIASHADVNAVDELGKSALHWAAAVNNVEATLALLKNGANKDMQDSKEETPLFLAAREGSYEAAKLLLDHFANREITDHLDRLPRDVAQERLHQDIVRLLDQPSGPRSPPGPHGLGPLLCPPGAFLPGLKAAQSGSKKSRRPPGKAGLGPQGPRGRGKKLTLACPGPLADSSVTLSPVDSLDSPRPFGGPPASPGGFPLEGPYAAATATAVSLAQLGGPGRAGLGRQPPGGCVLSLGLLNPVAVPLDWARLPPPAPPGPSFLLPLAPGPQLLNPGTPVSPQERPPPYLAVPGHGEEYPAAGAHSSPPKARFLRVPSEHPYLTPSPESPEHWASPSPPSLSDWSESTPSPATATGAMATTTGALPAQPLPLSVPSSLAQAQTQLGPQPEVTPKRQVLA

For `O=C1O[C@H](c2ccccc2)[C@H](c2ccccc2)N2[C@H]1[C@@H](C(=O)NC[C@H](O)c1ccccc1)[C@]1(C(=O)Nc3ccc(C#CCCO)cc31)[C@H]2c1ccc(O)cc1`, the composite z-score in assay [1] is 0.326; in assay [2] it was -0.543; in [3], -0.103; in assay [4], -0.465; in [5] it was -0.42; in [6], 0.0538. The composite z-score in assay [7] was -0.51; in assay [9], -0.445; in assay [10] it was 0.245; in assay [11] it was -0.0718; in assay [15], -0.217; in [17], 0.0249. Besides, the composite z-score is -0.984 in [18], -0.415 in [19] and -0.194 in assay [20]. Further, the z-score in assay [8] is 0.08 (inactive); in assay [12] it was -0.383 (inactive); in assay [13], -0.0869 (inactive); in assay [14] it was 0.105 (inactive); in [16], 0.092 (inactive).
As for `CC(C)=CCCC(C)=CC(O)C1C=CC2C(=O)N(c3ccccc3)C(=O)C2N1Nc1ccccc1` (stereo not given), the composite z-score in assay [1] stood at 0.475; in assay [2] it was 0.135; in assay [3], 0.155; in assay [4], 1.16; in [5], 1.64; in assay [6] it was 1.17. Besides, the composite z-score in [7] came out at 1.06; in assay [9], 1.6; in assay [10], 0.0497; in assay [11], 0.967; in assay [15], 2.89; in assay [17], 0.201. Moreover, the composite z-score is -0.196 in [18], 1.04 in [19] and 0.438 in [20]. The z-score in [8] was -2.84 (inactive); in [12] it was 0.316 (inactive); in assay [13], 0.171 (inactive); in assay [14], 1.02 (inactive); in assay [16], -1.99 (inactive).
In the case of `C=CCC(OC(C)=O)[C@@H]1[C@@H](N(Cc2ccc(-c3ccccc3)cc2)C(=O)Cc2ccc(OC)cc2)c2cc(OCCCO)ccc2N1C(=O)c1ccc2ccccc2n1` (stereo not given in full), the composite z-score was 0.0604 in [1]; -0.11 in assay [2]; -0.0074 in assay [3]; -0.0502 in assay [4]; 0.0378 in assay [5]; -0.111 in assay [6]. In addition, the composite z-score in assay [7] is -0.271; in [9], 0.411; in [10], -0.0994; in [11] it was -0.298; in assay [15], 1.02; in assay [17], 0.0171. For the same compound, the composite z-score is -0.49 in [18], 0.0617 in [19] and -0.0784 in [20]. Besides, the z-score in [8] is -0.83 (inactive); in [12] it was -1.15 (inactive); in assay [13], -0.832 (inactive); in [14] it was -0.551 (inactive); in [16], 0.374 (inactive).
For `CCOC(=O)C1=CC[C@@H](c2ccccc2Cl)N(S(=O)(=O)c2ccc(C)cc2)C1`, the composite z-score in assay [1] was 0.091; in assay [2], -0.507; in assay [3], 0.102; in assay [4] it was 0.435; in assay [5] it was 1.3; in [6], 1.31. Further, the composite z-score in assay [7] turned out to be 0.828; in assay [9] it was 0.802; in assay [10], 0.0373; in assay [11], 0.98; in [15], 2.24; in assay [17], 0.264. Besides, the composite z-score in assay [18] is -0.434; in assay [19], 1.04; in assay [20], -0.178. For the same compound, the z-score was -3 (inactive) in assay [8]; -2.37 (inactive) in assay [12]; 0.307 (inactive) in [13]; 0.661 (inactive) in assay [14]; -0.239 (inactive) in assay [16].
Take `C=CC(=C)C1=CCO[C@@H]1[C@H]1CCCN1S(=O)(=O)c1ccccc1[N+](=O)[O-]`: the composite z-score is -0.552 in [1]; 0.162 in assay [2]; -0.0716 in assay [3]; 0.138 in [4]; 1.07 in assay [5]; 0.832 in assay [6]. Besides, the composite z-score in assay [7] was 1.01; in [9], 0.358; in assay [10], -0.271; in assay [11], 0.921; in assay [15] it was 0.86; in [17] it was -0.0416. Further, the composite z-score in assay [18] was 0.35; in assay [19], 1.11; in [20], -0.115. Moreover, the z-score in assay [8] was -0.788 (inactive); in [12] it was -0.358 (inactive); in [13], 0.131 (inactive); in assay [14] it was -0.184 (inactive); in assay [16], 0.301 (inactive).

For the origin of these results see PubChem BioAssay.
